Test results as given in PubChem BioAssay (NCATS).
Records with an inconclusive call do not appear. Calls of active or inactive are those of the source. Calls come from the whole dose curve; as a rule, active = well fitted activation curve with a large enough effect; inconclusive = small, poorly fitted or top-dose-only effect; inactive = flat fitted curve, though single readings scatter. Starred links: 1 amine or outer side, 2 acyl side, 3 side chain; linkers in the order of their positions; H or OH if unused. Positions of bridges follow the written chain, without caps; N, C: chain ends. Non-standard residues stand in square brackets, D forms with d. Residues, ends and D or L forms follow the SMILES beside them. ξ: configuration not given here. *: point of attachment. X3 = C[C@@H](Oc1ccc([C@H](N[*:1])C(=O)[*:2])cc1)[C@]1(/C=C\C(=O)[*:3])CO1; d(aIle) = CC[C@H](C)[C@@H](N)C(=O)O; X2 = CC(C)[C@@H](O)C(C)C(=O)*; ξNMeF = CNC(Cc1ccccc1)C(=O)O; ξT = CC(O)C(N)C(=O)O; ξS = NC(CO)C(=O)O

Assay: qHTS for H2AX Agonists against the NCATS CANVASS Library (AID 1347378); for activation: 0% is about no effect
Conditions: CHO-K1 H2AX phosphorylation, HTRF TR-FRET, 3 h; series mostly up to 76.9 µM; activation: at the top concentration
Text: Natural products and their derivatives continue to be wellsprings of nascent therapeutic potential. However, many laboratories have limited resources for biological evaluation, leaving their previously isolated or synthesized compounds largely or completely untested. To address this issue, the Canvass library of natural products was assembled (https://tripod.nih.gov/canvass), in collaboration with academic and industry researchers, for quantitative high-throughput screening (qHTS) across a diverse set of cell-based and biochemical assays. The pure (>85% purity by liquid chromatography/mass spectrometry [LC/MS]) Canvass library of 346 natural products were submitted by 45 academic laboratories and companies around the world. We collected pure natural products to circumvent deconvolution and structure elucidation due to time and resource limitations. The library was formatted into 1536-well plates and evaluated in 50 qHTS (in an 11-pnt concentration series) bioassays with broad scope of disease-relevant mechanisms. The resulting data set from 50 different assays was then systematically analyzed to identify overall trends and specific natural products with interesting biological activities. Reported herein are the results of each individual qHTS and their corresponding assay protocol. This assay determines the levels of phospho-H2AX in cell lysates of Chinese hamster ovary CHO cells. It is based on time resolved fluorescence resonance energy transfer (TR-FRET). Two anti-H2AX antibodies are labeled with europium cryptate and d2, respectively. The increase of FRET levels is proportional to the concentration of phosphorylated H2AX. The results were expressed as the ratio of 665/615 nm emissions. National Center for Advancing Translational Sciences (NCATS), Rockville, MD National Institute of Health (NIH), Bethesda, Maryland
H2AX assay protocol: The CHO-K1 cells suspended in culture medium containing 10% FBS were dispensed at 1000 cells/ 3 ul/well in 1536-well white wall/solid bottom plates (Greiner Bio-One North America, NC) using a Multidrop Combi (Thermo Fisher Scientific Inc., Waltham, MA). After the assay plates were incubated at 37C overnight, 23 nl of compounds at 15 concentrations (from 5-48 columns) or positive control (from 1 to 4 columns) were transferred to the assay plates using a Pintool station (Wako, San Diego, CA) into each well resulting in a final DMSO concentration of 0.76%. After 3hr incubation at 37C, 1 uL/well Supplemented Lysis buffer (diluted 100 fold blocking reagent in lysis buffer) (HTRF Phospho-H2A.X (S139) Assay kit from Cisbio US Inc., Bedford, MA) was added using a Flying Reagent Dispenser (FRD) (Aurora Discovery, CA). After 10sec spin at 1000 rpm in a plate centrifuge, the assay plates were incubated at room temperature for 30 min. Then followed by the addition of 1 uL/well detection buffer (containing a mixture of two antibodies, one labeled with cryptate, Anti pH2AX (S139)-K and another labeled with d2, Anti H2AX-d2) using FRD. After incubation at room temperature for 24 hr, the time resolved fluorescence at excitation 320 nm and emissions at 665 nm and 620 nm was measured using an Envision plate reader (PerkinElmer, Waltham, MA).
Potency is the fitted concentration of half-maximal effect.

Structure (SMILES) | activation | Potency
C/C=C(\C)C(=O)O[C@@H]1[C@@H](O)[C@@H]2O[C@H]3[C@H](O[C@@H](CCCCC)CCCCCCC(=O)CCC(=O)OC[C@@H](O2)[C@H]1OC(=O)/C=C/c1ccccc1)O[C@H](C)[C@H](OC(C)=O)[C@@H]3O | -4.32% (inactive) | –
CO[C@H]1C[C@H](O[C@H]2[C@@H](O)C[C@H](O[C@H]3CC[C@]4(C=O)[C@H]5CC[C@]6(C)C(C7=CC(=O)OC7)CC[C@]6(O)[C@@H]5CC[C@]4(O)C3)O[C@@H]2C)O[C@H](C)[C@H]1O[C@H]1C[C@@H](OC)[C@@H](O[C@@H]2O[C@H](CO)[C@@H](O)[C@H](O)[C@H]2O)[C@@H](C)O1 (stereo partly drawn) | -1.26% (inactive) | –
CO[C@@H](/C=C/CC/C=C/C(=O)O)[C@@H](O)[C@H](C)/C=C(\C)[C@H](O)[C@H](C)C(=O)CCCC1CC(=O)NC(=O)C1 | 5.03% (inactive) | –
C[C@]12CC(O)C3[C@@H](CC[C@@H]4C[C@@H](O)CC[C@]34CO)[C@@]1(O)CC[C@@H]2C1=CC(=O)OC1 (stereo partly drawn) | -2.03% (inactive) | –
CC[C@@H]1CN2CCc3c([nH]c4cccc(OC)c34)[C@@H]2C[C@@H]1/C(=C\OC)C(=O)OC | 19% (inactive) | –
CCCCC1CC[C@H]2CCCC(CCC)N12 (stereo partly drawn) | 2.16% (inactive) | –
C=CC(C)(C)[C@@]12C[C@H]3C(=O)N/C(=C/c4cnc[nH]4)C(=O)N3[C@@H]1Nc1ccccc12 | -0.297% (inactive) | –
CO[C@H]([C@@H](C)[C@H]1O[C@]1(C)C[C@H](C)/C=C/C=C(\C)[C@H]1O[C@@H](CC(=O)O)CC[C@@H]1C)[C@@H](C)O | 3.76% (inactive) | –
CC[C@]12C=CCN3CC[C@]4(C(=C(C(=O)OC)C1)Nc1ccccc14)[C@@H]32 | -2.18% (inactive) | –
CC[C@H]1CN2CCc3c([nH]c4cccc(OC)c34)[C@@H]2C[C@@H]1/C(=C\OC)C(=O)OC | -4.22% (inactive) | –
CC(C)CC1C(=O)O[C@H](C(C)C)C(=O)N(C)C(CC(C)C)C(=O)O[C@@H](C(C)C)C(=O)N(C)C(CC(C)C)C(=O)O[C@H](C(C)C)C(=O)N(C)C(CC(C)C)C(=O)O[C@@H](C(C)C)C(=O)N1C (stereo partly drawn) | -2.1% (inactive) | –
C=C(C)[C@H]1C(=O)c2c3c(cc4c5c(n1c24)[C@@]1(C)[C@@H](CC[C@H]2[C@](C)(/C=C/C=C(\C)C(=O)O)[C@@H](O)CC[C@@]21C)C5)C1=CC(C)(C)OC(C)(C)[C@H]1[C@@H]3O | – | 13.7 µM (active)
CC[C@@H]1CN2CCC3(Nc4cccc(OC)c4C3=O)[C@@H]2C[C@@H]1/C(=C\OC)C(=O)OC (stereo partly drawn) | 0.131% (inactive) | –
C=CC(C)(C)[C@@]12C[C@H]3C(=O)N/C(=C\c4cnc[nH]4)C(=O)N3[C@@H]1Nc1ccccc12 | -1.76% (inactive) | –
C[N+](C)(C)CCc1c[nH]c2ccccc12 | -2.17% (inactive) | –
COC1C(O)C(C)OC(OC2C(Oc3cccc4c(O)c5c(=O)oc6ccc(C)c7c(=O)oc(c34)c5c67)OC(C)C(O)C2O)C1O (stereo not drawn) | – | 27.3 µM (active)
C=C[C@H]1CN2CCc3c([nH]c4cccc(OC)c34)[C@@H]2C[C@@H]1/C(=C\OC)C(=O)OC | -0.222% (inactive) | –

Structure (SMILES) | activation | Potency
C/C=C1/CN2CC[C@]34C(=C(C(=O)OC)[C@H]1C[C@H]23)Nc1ccccc14 | -1.19% (inactive) | –
C/C=C/[C@@H]1[C@H]2C[C@@H](C)CC[C@@H]2C(C)=C[C@H]1C(=O)c1c(O)c(-c2ccc(O)cc2)c[nH]c1=O | 5.42% (inactive) | –
C=C[C@]12C=CCN3CC[C@@]4(c5ccccc5NC(=O)[C@@H]4C1)[C@@H]32 | -2.07% (inactive) | –
C[C@]12CCC3[C@@H](CC[C@@H]4C[C@@H](O)CC[C@]34CO)[C@@]1(O)CC[C@@H]2C1=CC(=O)OC1 (stereo partly drawn) | -2.46% (inactive) | –
CO[C@@]12c3c(C)cc(O)c4c(=O)occ(c34)C(=O)[C@@H]1[C@]13COC(=O)c4c(O)cc(C)c(c41)C(=O)[C@H]2[C@@H]3OC(C)=O | 8.83% (inactive) | –
O[C@H]1C=C[C@@]23CCN(Cc4cc5c(cc42)OCO5)[C@@H]3C1 | -2.61% (inactive) | –
CC[C@H](C)[C@H]1NC(=O)[C@@H](NC(=O)C(C)[C@H](O)C(C)C)[C@@H](C)OC(=O)C2COC(=O)CNC(=O)/C=C\[C@]3(CO3)[C@@H](C)Oc3ccc(cc3)[C@H](NC1=O)C(=O)N(C)C(Cc1ccccc1)C(=O)NC(C(C)O)C(=O)N2 (stereo partly drawn) (X2-T[d(aIle)][X3][ξNMeF][ξT][ξS]; ester 1-C; linker 3-6 via G) | -2.01% [at 46 µM] (inactive) | –
c1ccc2nc3c(cc2c1)[nH]c1ccccc13 | 1.29% (inactive) | –
C[C@]12CC(O)C3[C@@H](CCC4C[C@@H](O)CC[C@@]43CO)[C@@]1(O)CC[C@@H]2C1=CC(=O)OC1 (stereo partly drawn) | -5.22% (inactive) | –
CO[C@H]1[C@H](O[C@H]2CC[C@]3(C=O)[C@H]4CC[C@]5(C)[C@@H](C6=CC(=O)OC6)CC[C@]5(O)[C@@H]4CC[C@]3(O)C2)O[C@H](C)[C@H](O)[C@@H]1OC | -3.82% (inactive) | –
C/C=C1/CN2CC[C@@]34c5ccccc5N(C)[C@@H]3[C@@H]2C[C@@H]1[C@H]4C(=O)OC | -2.25% (inactive) | –
CCCC[C@@H](C)/C=C1/CN2CCC[C@H]2[C@@](C)(O)[C@@H]1O | -2.82% (inactive) | –
CCC(=O)N[C@@H](C[C@H](C)C(Cl)(Cl)Cl)C(=O)N1C(=O)C=C(OC)[C@@H]1C[C@H](C)C(Cl)Cl | -3.67% (inactive) | –
C1=C2CCCN[C@H]2C2CC1[C@H]1CCCCN1C2 (stereo partly drawn) | -4.45% (inactive) | –
COC1=C(C2=C(OC)C(=O)c3cc4c(c(O)c3C2=O)C(=O)O[C@H](C)C4)C(=O)c2c(cc3c(c2O)C(=O)O[C@H](C)C3)C1=O | 10.9% [at 25.6 µM] (inactive) | –
CCCC[C@@H]1CC[C@H]2CCCC(CCCO)N12 (stereo partly drawn) | 0.88% (inactive) | –
